Records with an inconclusive call do not appear. The source made the active and inactive calls. Unless noted, calls follow the shape of the dose curve; as a rule, active = well fitted curve in the direction sought with a large enough effect in the repeat runs; inconclusive = weak or mixed curves; inactive = no such curve, though single readings can be large; an effect the other way counts as inactive or inconclusive.
Columns and labels:
[1] = qHTS assay to identify small molecule antagonists of the thyroid receptor (TR) signaling pathway - cell viability counter screen (AID 743064); also: nearly all actives have a fitted effect of over 50% in size
Summary of the method: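 Rat GH3 pituitary tumor cells stably expressing two TR response elements driving luciferase were plated, rested 4 h, then dosed with library compounds and T3 (1 nM final). After 23.5 h at 37 °C, CellTiter-Fluor was added for 30 min and fluorescence recorded.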

[2] = qHTS assay to identify small molecule antagonists of the estrogen receptor alpha (ER-alpha) signaling pathway - cell viability counter screen (AID 743074; calls by dose curve;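 also: HEK293 cells carrying ER-alpha-UAS-bla reporter stimulated with 17beta-estradiol; nearly all actives have a fitted effect of over 45% in size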)
[3] = qHTS assay to identify small molecule antagonists of the estrogen receptor alpha (ER-alpha) signaling pathway using the BG1 cell line - cell viability counter screen (AID 743081);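 also: compound given together with 17beta-estradiol as the ER stimulus; nearly all actives have a fitted effect of over 45% in size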
[4] = biological target: Aromatase (Homo sapiens) (UniProt P11511); experiment: qHTS assay to identify aromatase inhibitors (AID 743083); also: nearly all actives have a fitted effect of over 55% in size
[5] = qHTS assay to identify small molecule antagonists of the thyroid receptor (TR) signaling pathway (AID 743065); also: nearly all actives have a fitted effect of over 55% in size
Summary of the method: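 GH3.TRE-Luc rat pituitary cells (two TREs driving luciferase) were dosed with compound, then stimulated with 1 nM T3 (final) for 23.5 h at 37 C. ONE-Glo luminescence was the read-out, with CellTiter-Fluor fluorescence as the cytotoxicity counter-screen.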

[6] = tested on: thyroid hormone receptor (rat, GH3 cells); experiment: qHTS assay to identify small molecule agonists of the thyroid receptor (TR) signaling pathway (AID 743066; calls by dose curve)
[7] = biological target: Estrogen receptor (Homo sapiens) (UniProt P03372); experiment: qHTS assay to identify small molecule antagonists of the estrogen receptor alpha (ER-alpha) signaling pathway (AID 743069; active = well fitted curve in the direction sought with a large enough effect in the signal ratio in the repeat runs, not every such curve was filed as active; the % refers to the signal ratio)
Summary of the method: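 Beta-lactamase FRET fluorescence is read after 2 hr at room temperature with LiveBLAzer B/G substrate. Before that, ER-alpha-bla HEK293 cells sit 4 hr after plating, then receive compound plus 17beta-estradiol and incubate 18 hr at 37C.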

[8] = biological target: Estrogen receptor (Homo sapiens) (UniProt P03372); experiment: qHTS assay to identify small molecule agonists of the estrogen receptor alpha (ER-alpha) signaling pathway (AID 743075; calls by dose curve;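 also: HEK293 GripTite cells with ER-alpha and UAS-driven beta-lactamase reporter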)
[9] = biological target: Estrogen receptor (Homo sapiens) (UniProt P03372); experiment: qHTS assay to identify small molecule agonists of the estrogen receptor alpha (ER-alpha) signaling pathway using the BG1 cell line (AID 743079); details: BG1Luc4E2 cells, ERE-luciferase agonist, 22 h; activation: at 70.3 µM (top of the series); also: nearly all actives have a fitted effect of over 20% in size
[10] = qHTS assay to identify small molecule antagonists of the estrogen receptor alpha (ER-alpha) signaling pathway using the BG1 cell line (AID 743080; calls by dose curve;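 also: BG1 cells stimulated with 17beta-estradiol alongside compound; nearly all actives have a fitted effect of over 25% in size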)
Summary of the method: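 Endogenous full-length ER-alpha in BG1-Luc-4E2 cells drives a stably integrated 4×ERE luciferase gene; compounds were tested against 17beta-estradiol over 21.5 h, with luminescence and multiplexed viability fluorescence recorded.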

Measured: Potency

Estrogen receptor (Homo sapiens), sequence (P03372 whole entry, looked up): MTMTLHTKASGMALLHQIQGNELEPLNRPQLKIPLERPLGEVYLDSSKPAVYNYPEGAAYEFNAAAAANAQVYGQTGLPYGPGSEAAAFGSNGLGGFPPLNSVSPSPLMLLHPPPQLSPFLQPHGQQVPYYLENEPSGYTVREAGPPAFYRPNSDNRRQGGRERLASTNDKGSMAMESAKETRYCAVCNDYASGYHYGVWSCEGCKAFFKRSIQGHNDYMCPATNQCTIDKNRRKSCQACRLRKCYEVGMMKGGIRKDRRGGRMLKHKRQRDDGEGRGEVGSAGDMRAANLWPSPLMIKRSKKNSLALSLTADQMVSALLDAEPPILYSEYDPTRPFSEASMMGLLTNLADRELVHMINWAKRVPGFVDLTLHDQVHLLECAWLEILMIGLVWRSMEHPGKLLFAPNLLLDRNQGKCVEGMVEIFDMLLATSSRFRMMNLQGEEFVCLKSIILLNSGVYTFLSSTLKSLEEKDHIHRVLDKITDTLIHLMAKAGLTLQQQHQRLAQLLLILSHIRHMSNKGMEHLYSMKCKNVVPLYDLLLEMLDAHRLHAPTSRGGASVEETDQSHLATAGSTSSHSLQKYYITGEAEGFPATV
Aromatase (Homo sapiens), sequence (P11511 whole entry, looked up): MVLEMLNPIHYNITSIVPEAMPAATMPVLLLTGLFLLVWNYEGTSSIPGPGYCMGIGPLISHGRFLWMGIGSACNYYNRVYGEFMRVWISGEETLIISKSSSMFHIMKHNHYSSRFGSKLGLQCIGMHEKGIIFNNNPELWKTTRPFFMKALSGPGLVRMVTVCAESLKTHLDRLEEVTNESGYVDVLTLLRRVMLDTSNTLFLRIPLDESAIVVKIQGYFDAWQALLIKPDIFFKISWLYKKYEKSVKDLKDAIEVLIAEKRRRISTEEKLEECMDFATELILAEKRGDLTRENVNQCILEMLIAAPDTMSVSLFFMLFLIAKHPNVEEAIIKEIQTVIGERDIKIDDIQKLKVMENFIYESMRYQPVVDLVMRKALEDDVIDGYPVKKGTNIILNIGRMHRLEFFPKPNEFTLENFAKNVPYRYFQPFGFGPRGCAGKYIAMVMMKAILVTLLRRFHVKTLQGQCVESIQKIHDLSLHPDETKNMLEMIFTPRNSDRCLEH

CCSc1ccc2c(c1)N(CCCN1CCN(C)CC1)c1ccccc1S2
inactive: [1] | [2] | [3] | [4]

O=C(O)COc1ccc(CCNS(=O)(=O)c2ccccc2)s1
not listed: [1]
inactive: all other assays above

COC(=O)CCC[N+](C)(C)C
inactive: [1] | [2] | [3] | [4]
